Screen size: about 360,000 compounds; about 800 (0.22%) were called active. The list comes from a sample in which actives are over-represented; it also holds similar structures and randomly drawn compounds. Values without a mark were called inactive.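 How the source made its calls: active means activation of at least 8% versus controls, or a plate z-score of at least 8; inactive means the rest.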

The experiment can be described thus: activators of alpha-DG glycosylation, primary screen, uHTS, Pro5-aDG cells, AlphaScreen (AID 624168).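 Further: Pro5 are CHO cells carrying HIG-tagged alpha-DG that lacks glycosylation.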 The note with it: alpha-DG glycosylation AlphaScreen (IIH6), at 10 µM, active compounds read high, 0% Pro5, 100% B10-LARGE cell signal.
With `Cc1ccc(OCc2nnc(SC3CCc4ccccc4C3=O)n2C)cc1` (stereo not given), the activation was 0%.

In the case of `COc1c(C)cc(C(O)c2ncc(-c3cccc(C(F)(F)F)c3)[nH]2)cc1C` (stereo not given), the activation was 0.3%. For `O=C(c1cccnc1)N(c1cc2sc(=O)oc2c2ccccc12)S(=O)(=O)c1ccccc1` the value was 8.9% (active); for `COc1cccc(CN(C)CC2CCCN(CCc3ccc(Cl)cc3)C2)c1OC` (stereo not given), 0%; for `COCCCNC(=S)N(CCN(C)C)Cc1cc2cc3c(cc2[nH]c1=O)OCCO3`, -0.2%.

Consider `Cc1nc2nc[nH]n2c(=O)c1NC(=O)c1cccc(OCC(C)C)c1`, for which the activation is 0.1%.

Regarding `OC(CN1C2=NCCCN2c2ccccc21)c1ccc(Br)cc1` (stereo not given), the activation is 0.6%. The result for `CC(OC(=O)C1CC(=O)N(Cc2ccccc2)C1)C(=O)Nc1ccccc1[N+](=O)[O-]` (stereo not given) reads 0.2%; that for `Cc1c(C(=O)N(C)CCc2cnn(C)c2)oc2c(F)cccc12`, 0.2%. The result for `O=C(Cn1ncc2c3ccccc3n(Cc3ccccc3)c2c1=O)NCc1ccccn1` reads -0.4%; that for `CCN(CC)CC1(O)CCN(C(=O)c2ccc(Cl)c(Cl)c2)CC1`, -0.1%; that for `NC(=O)COC(=O)c1cc(S(=O)(=O)N2CCN(c3ccccc3)CC2)ccc1Cl`, -1.4%.

Regarding `Cc1nc(N)nc(Cl)c1CCC1OCCO1`, the activation was 0.5%.

With `Cc1c(C(=O)N2CCCC2)c(S(=O)(=O)NCC(C)c2ccccc2)c(C)n1C` (stereo not given), the activation was -0.1%. For `CC(C)N(C(=O)CSc1nc(COc2ccccc2)nc2ccccc12)C(C)C` the value was 0.2%.

As for `Cc1cc(C)c(NC(=S)N2CCCC2C(=O)O)c(C)c1` (stereo not given), the activation was 0.5%. The result for `C[C@H](CO)N1C[C@H](C)[C@H](CN(C)C(=O)Nc2ccc(C(F)(F)F)cc2)Oc2c(NC(=O)c3ccncc3)cccc2C1=O` reads -0.2%. The result for `COc1ccc(CC(=O)Nc2nc(-c3ccc(F)c(F)c3)cs2)cc1OC` reads 2.7% (active). The result for `Cc1[nH]c(C)c(S(=O)(=O)N2CCN(c3cccc(C(F)(F)F)c3)CC2)c1C(=O)N1CCCCC1` reads -0.4%. Take `Nc1scc[n+]1Cc1cccc2cccnc12`: the activation was 1.9% (active). For `OCC1OC(n2cnc3c(N4CCCC4)ncnc32)C(O)C1O` (stereo not given) the value was -0.1%; for `Cc1ccccc1S(=O)(=O)Cc1ccc(C(=O)NCCN2CCCCC2C)o1` (stereo not given), -0.3%; for `O=C(Nc1nnc(S(=O)(=O)N2CCCCCC2)s1)c1cccc(Br)c1`, -0.2%.

On to `COCCn1c(SCC(=O)c2[nH]c(C)c(C(C)=O)c2C)nc2ccccc2c1=O`, for which the activation was 0%.

Take `CC(C)[C@@H](C(=O)O)N(Cc1cccc(CN([C@H](C(=O)O)C(C)C)S(C)(=O)=O)c1)S(C)(=O)=O`: the activation is -0.1%. For `Cc1ccccc1NCC(=O)N/N=C\c1ccc([N+](=O)[O-])s1` the value was 9.3% (active); for `CCOC(=O)c1ccc(NC(=O)CCn2c(=O)oc3ccccc32)cc1`, 0%; for `CC1=C(C(=O)NC2CC(C)(C)Cc3c2cnn3-c2ccc(C)cc2)OCCO1` (stereo not given), 0.4%.

For `Clc1ccc(-c2cc(C3CCNCC3)[nH]n2)c(Cl)c1`, the activation is 11.1% (active). For `O=C(N1CCCCC1)N1CCN(C(=O)N2CCCCC2)CC1` the value was -0.2%. The result for `O=C1CC(c2cccc(Br)c2)C2=C(CCCC2=O)N1` (stereo not given) reads 0%; that for `CCOC(=O)C1(CCOc2ccccc2)CCN(C(=O)c2cncs2)CC1`, 0.1%. For `O=S(=O)(N1CCCCC1)N1CCNCC1`, the activation was 0%.

Take `Cn1nccc1C(=O)NC1CCCc2c1cnn2-c1ccc(F)cc1F` (stereo not given): the activation is 5% (active). In the case of `CC(C#N)OC(=O)c1cccnc1SCC(=O)Nc1ccc2c(c1)OCO2` (stereo not given), the activation was 0.5%. On to `O=C(Nc1nncs1)c1cccc(S(=O)(=O)N2CCCCC2)c1`, for which the activation is -0.2%. For `Cc1ccc(NS(=O)(=O)c2c(C)[nH]c(C)c2C(=O)N2CCCCC2)c(C)c1` the value was -0.1%; for `O=C(CCNS(=O)(=O)c1ccc(Br)s1)NCc1ccccc1Cl`, 0.5%. The result for `CC[C@]12c3[nH]c4cc(CCC(=O)N(C)C)ccc4c3CCN1C(=O)[C@@H](CC(=O)NCC13CC4CC(CC(C4)C1)C3)C[C@@H]2C(=O)N1CCN(C(=O)C2CC2)CC1` reads -0.1%. For `CCOc1ccc(OCC(=O)Nc2c3c(nn2C(C)(C)C)CS(=O)(=O)C3)cc1` the value was 7.3% (active). Regarding `NC1=CC(=O)C(=O)c2cccnc21`, the activation was 4.9% (active). The result for `CCCS(=O)(=O)N1CCC(CCOc2ccccc2)(C(=O)OCC)CC1` reads -0.1%; that for `Cc1cccn2c(=O)nc(SCC(=O)NCc3ccccc3Cl)nc12`, 0.1%; that for `O=C(NCC1CCCCC1)NCC1CCCCC1`, -0.2%. For `COc1ccc(F)cc1S(=O)(=O)N1CCCCC1` the value was -0.1%. For `CC1CCCN(S(=O)(=O)c2ccc(N(C(=O)c3cnccn3)C(C(=O)NC3CCCCC3)c3cccs3)cc2)C1` (stereo not given) the value was -0.1%; for `COCCCC1CCN(C(=O)C2CCC(=O)N(C3CCCCCC3)C2)CC1` (stereo not given), -0.3%; for `Cc1nn(-c2ccccc2)c2c1C(c1cccc([N+](=O)[O-])c1)N(c1ccccc1)C(=O)N2` (stereo not given), -0.2%.

Regarding `CCc1ccccc1S(=O)(=O)Cc1ccc(C(=O)NCCc2ccccc2)o1`, the activation is 13% (active).

Take `CCN(CC)CCNCc1ccc(OCc2ccc(Cl)nc2)c(OC)c1`: the activation was 0.3%. For `CC1=CCC2C(=O)N(c3cccc(C(=O)NC(C)c4ccccc4)c3)C(=O)C2C1` (stereo not given) the value was 0%; for `CN(C)C(=S)Nc1ccc(Br)cc1Cl`, 0.1%. For `O=C(Nc1cccc(-c2cccc(Cl)c2)c1)C1CCN(C2CCC2)CC1` the value was 1.9%; for `CCOC(=O)C1(CCOC)CCN(Cc2cc3ccccc3s2)CC1`, 2% (active). For `CCn1cc(CN2CCC(C(=O)Nc3cccc(-c4cccc(Cl)c4)c3)CC2)cn1` the value was 3.4%.

For the compound `Cc1cccc(C)c1NC(=O)N1CC=C(n2c(=O)[nH]c3ccccc32)CC1`, the activation is 0.1%.

In the case of `CC(C)(C)OC(=O)N1CCC(C(=O)NNC(=O)c2ccc(Cl)cc2Cl)CC1`, the activation is 0.1%. As for `Clc1cc(NC2CCCCC2)ncn1`, the activation is 0.2%. The result for `CCOCCCNC(=O)C1(O)c2cc(Br)ccc2NC(=O)N1c1ccc(C)c(C)c1` (stereo not given) reads -0.2%; that for `O=C1C(=O)N(c2ccccc2)c2ccccc21`, 2.6%; that for `CC(=O)N1CSCC1C(=O)O` (stereo not given), 0.1%. The result for `COc1ccc(CCCNC(=O)C2Cc3c(-c4cccc(C(N)=O)c4)ccnc3O2)cc1` (stereo not given) reads 0.1%.

As for `Cc1ccc(NC(=O)c2ccc(Oc3ncccn3)cc2)cc1`, the activation was 5.5% (active).

Regarding `O=S(=O)(c1ccc(Br)cc1)N1CCC(c2nc3ccccc3[nH]2)CC1`, the activation was 0.7%. For `CC(C)OC(=O)CN1C(=O)C(=O)c2ccccc21` the value was 14.6% (active); for `CCn1cc(CN2CCC(C(=O)Nc3cccc(-c4cccc(Cl)c4)c3)CC2)c(C)n1`, 7.1% (active). For `COc1ccc(C)cc1NC(=O)CN(C)S(=O)(=O)c1ccc2c(c1)n(C)c(=O)c(=O)n2C` the value was -0.2%.

Turning to `O=C(c1ccc(F)cc1)C1CCN(Cc2cn[nH]c2-c2ccccc2)CC1`, the activation was -0.1%.

With `O=C(Nc1ccc(-n2ccnc2P(=O)(O)c2ccccc2)cc1)c1ccccc1Br`, the activation is -0.1%. For `CCc1cccc(C)c1NC(=O)COC(=O)CC1CCCC1` the value was 0.2%; for `CCOC(=O)c1cc2sccc2n1Cc1ccc(C#N)cc1`, 0%. For `OC[C@@H]1CN(Cc2ccc(-c3ccccc3)cc2)C[C@H](n2cnc3c(NC4CCCC4)ncnc32)O1` the value was 7.5% (active); for `COc1ccccc1OCC(=O)Nc1c2c(nn1-c1ccc(F)cc1)CS(=O)(=O)C2`, -0.1%; for `CCc1[nH]nc(C(=O)N2CCCC(CNS(=O)(=O)c3cccs3)C2)c1C` (stereo not given), 0.1%. With `Cc1cc(C)c2[nH]c(=O)c(CN(Cc3ccccc3)C(=S)NCCCN(C)C)cc2c1`, the activation was 8.7% (active). For `COC(=O)c1ccc(C(=O)NC2CC(C)(C)Cc3c2cnn3-c2ccc(F)cc2)nc1` (stereo not given) the value was 0%; for `O=S(=O)(c1ccc2ccccc2c1)N1CCN(S(=O)(=O)N2CCOCC2)CC1`, 0.1%. The result for `CCOc1ccc(NC(=O)c2ccc(NC(=O)C3CCCO3)cc2)cc1` (stereo not given) reads 0.1%. In the case of `Cc1c(CN2CCC(CO)(CCOc3ccccc3)CC2)[nH]c2ccc(Cl)cc12`, the activation was 2.4%.

In the case of `O=C(CN(c1cc(C(F)(F)F)ccc1Cl)S(=O)(=O)c1ccccc1)NCc1cccnc1`, the activation was 0.2%. The result for `Cc1ccc(C)c(C(=O)N2CCC(n3nccc3NC(=O)C3CC3)CC2)c1` reads 0.3%.

With `CCOc1ccc(CCNC(=O)CCc2nnc3ccc(N4CCCC4)nn23)cc1OCC`, the activation was 0.3%. For `O=C(Cn1c(=O)sc2ccccc21)Nc1ccc2c(c1)OCCO2` the value was 0.4%; for `COc1ccccc1C(=O)C(O)c1ccccc1OC` (stereo not given), 0.1%. For `Cc1cccc(CN2CCC(CNC(=O)Nc3ccc(F)c(Cl)c3)CC2)c1`, the activation is 5.2% (active).

For the compound `Cc1nn(Cc2ccc(Cl)cc2)c(Cl)c1/C=N/NC(=O)CNc1ccccc1F`, the activation was 0.9%.

In the case of `OC(COc1ccc(F)cc1Cl)CN1CCc2ccccc2C1` (stereo not given), the activation was 0.1%. Turning to `COc1cccc(-c2nnc(NC(=O)c3ccc(S(=O)(=O)N(CC(C)C)CC(C)C)cc3)o2)c1`, the activation is 6.1% (active). For `CCCOc1ccc(C2NC(=O)NC(c3ccccc3)=C2C(C)=O)cc1OCC` (stereo not given) the value was -0.1%; for `CN(C)N1C(N)=C(C#N)C(c2ccc(Br)cc2)C2=C1CCCC2=O` (stereo not given), 0%; for `O=C(CNCc1ccc(F)cc1)Nc1ccccc1-c1ccccc1`, 0.6%. For `COc1ccc(CC(=O)OC(C)C(=O)Nc2ccc(S(N)(=O)=O)cc2)cc1` (stereo not given) the value was 0.1%; for `CC(C)Oc1cc(F)ccc1-c1cc(C(=O)Nc2ccc(F)cc2)[nH]n1`, 0%. Regarding `CCN(CC)C(=O)C1=C(C)N(Cc2ccc(OC)cc2)C(=O)C(CC(=O)NCc2ccco2)C1` (stereo not given), the activation was -0.1%. On to `CCOc1ccc(C(=O)Nc2c3c(nn2-c2ccccc2)CS(=O)(=O)C3)cc1`, for which the activation is 0.3%.

Source of the values: PubChem BioAssay AID624168 (Sanford-Burnham Center for Chemical Genomics, 2012).
